# The source made the active and inactive calls. Rule for the calls: active = hit-call score of the fitted dose curve at least 0.9, where 1 is the maximum; inactive = score below 0.9.
# Experiment: BSK_SAg_Proliferation: Cell Proliferation Assessment in the BioMAP Diversity Plus: SAg Assay (AID 2283095);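 note: relative cell number as total protein by SRB absorbance in sub-confluent culture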
# Conditions: primary human HUVEC with PBMC
# Method in brief: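 A human primary co-culture of umbilical vein endothelium and blood mononuclear cells receives compound; relative cell number is quantified at 96 h by SRB staining and 560 nm absorbance, with DMSO-referenced bidirectional curve fitting.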
Compound,outcome,AC50
CCn1nc(Cc2ccccc2)cc1C1CCN(C[C@H]2C[C@H](N(C)[C@@H](C(=O)O)C(C)C)C[C@@H]2c2cccc(F)c2)CC1,inactive,
COC(=O)c1ccccc1O,inactive,
CC(C)=CCC/C(C)=C\CO,inactive,
CC(C)CCCCCCOC(=O)c1ccc(C(=O)OCCCCCCC(C)C)c(C(=O)OCCCCCCC(C)C)c1,inactive,
CCOC(=O)CC(CC(=O)OCC)(OC(C)=O)C(=O)OCC,inactive,
CC1(C)C(=O)N(Br)C(=O)N1Br,inactive,
Clc1nc(Cl)c(Cl)c(Cl)c1Cl,,23.3 µM (active)
O=c1n(CC2CO2)c(=O)n(CC2CO2)c(=O)n1CC1CO1 (centres undefined),,10.6 µM (active)
CC[C@H]1OC(=O)[C@H](C)[C@@H](O[C@H]2C[C@@](C)(OC)[C@@H](O)[C@H](C)O2)[C@H](C)[C@@H](O[C@@H]2O[C@H](C)C[C@H](N(C)C)[C@H]2O)[C@](C)(O)C[C@@H](C)C(=O)[C@H](C)[C@@H](O)[C@]1(C)O,inactive,
CC(=O)OC[C@H]1O[C@@](COC(C)=O)(O[C@H]2O[C@H](COC(C)=O)[C@@H](OC(C)=O)[C@H](OC(C)=O)[C@H]2OC(C)=O)[C@@H](OC(C)=O)[C@@H]1OC(C)=O,inactive,
Cc1ccc(S(=O)(=O)O)cc1C,inactive,
CC(O)CN(CCN(CC(C)O)CC(C)O)CC(C)O (centres undefined),inactive,
CCC(C)(C)C(=O)O[C@H]1C[C@@H](C)C=C2C=C[C@H](C)[C@H](CC[C@@H]3C[C@@H](O)CC(=O)O3)[C@H]21,,6.31 µM (active)
O=C1CCCCCN1,inactive,
COc1cccc(-c2ccc(/C=C\CN3CCCCCC3)cc2Cl)c1,inactive,
CCCCC(CC)COC(=O)CCCCCCCCC(=O)OCC(CC)CCCC (centres undefined),inactive,
CC[C@H]1CC[C@H](NCc2cc3c(cc2OC)[C@H]2C[C@H]2C(=O)N3C)[C@H](c2ccccc2)N1,inactive,
CCCCCCCCCCCCc1ccccc1,inactive,
CC(=O)c1ccc2c(c1)[C@H](NC(=O)c1ccc(F)cc1)[C@@H](O)C(C)(C)O2,,4.31 µM (active)
CCCCCCCCCCCCCCCO,,29.5 µM (active)
CC(C)=CCC/C(C)=C/CO,inactive,
CCCC(=O)OCC,inactive,
CCCCC(CC)COC(=O)c1ccc(C(=O)OCC(CC)CCCC)cc1 (centres undefined),inactive,
COCCOc1cc2cc(C(=O)NC3CCN(C(C)C)CC3)n(CC(=O)Nc3ccc(Cl)cn3)c2cn1,inactive,
Cc1ccc(O)cc1,inactive,
C[C@](N)(Cc1ccc(O)c(O)c1)C(=O)O,,23.9 µM (active)
O=C(CCCCCCCCc1cccnc1)N1CCC(C=C(c2ccccc2)c2ccccc2)CC1,,6.21 µM (active)
C=CC(=C)CCC=C(C)C,inactive,
O=C1OC(=O)C2C3C=CC(C3)C12 (centres undefined),inactive,
